The supplement of paper PMC4022240
± gives the standard deviation.

Columns and labels:
Test in all cases: peptide microarray binding signal (635 nm), min-max normalized on array (fraction of array maximum); higher = stronger binding
Details in all cases: peptide region: H3 30-42
[1] = target: T1, HaloTag-ATRX ADD domain (163-292)
T1 chain: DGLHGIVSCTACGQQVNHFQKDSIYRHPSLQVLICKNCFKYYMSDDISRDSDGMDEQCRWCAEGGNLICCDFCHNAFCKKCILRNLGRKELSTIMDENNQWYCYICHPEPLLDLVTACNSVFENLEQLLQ
Outline: (§1)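 Triplicate spots of histone 13-mer peptide–cellulose conjugates with a Cy3 tracer were printed on nitrocellulose and probed for 1 h at 4°C with biotin-labelled HaloTag reader fusions (10 nM to 1 μM) plus streptavidin-Alexa Fluor 647 or rabbit histone antibodies (1:10,000 to 1:2,000) plus anti-rabbit Alexa 647. An Axon GenePix 4000B read the 635 nm channel. Binding signal is the spot-triplicate mean intensity after min-max scaling within each library.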

[2] = target: HaloTag-ING2 PHD (mouse Ing2 200-280)
Outline: as §1

[3] = target: anti-H3K4me3 antibody ab8580
Outline: as §1

[4] = target: anti-H3K9me3 antibody ab8898
Outline: as §1

[5] = peptide modifications: H3K37me1, binder concentration: 1:2,000 dilution
[6] = peptide modifications: H3K37me1, binder concentration: 1:10,000 dilution
[7] = peptide modifications: H3K36me2, binder concentration: 1:2,000 dilution
[8] = peptide modifications: H3K36me2, binder concentration: 1:10,000 dilution
[9] = peptide modifications: H3T32ph H3K36me1, binder concentration: 1:2,000 dilution
[10] = peptide modifications: H3T32ph H3K36me1, binder concentration: 1:10,000 dilution
[11] = peptide modifications: H3K37me3, binder concentration: 1:2,000 dilution
[12] = peptide modifications: H3K37me3, binder concentration: 1:10,000 dilution
[13] = peptide modifications: H3K36me2 H3K37me1, binder concentration: 1:2,000 dilution
[14] = peptide modifications: H3K36me2 H3K37me1, binder concentration: 1:10,000 dilution
[15] = peptide modifications: H3K36me1 H3K37me3, binder concentration: 1:2,000 dilution
[16] = peptide modifications: H3K36me1 H3K37me3, binder concentration: 1:10,000 dilution
[17] = peptide modifications: H3K36me3, binder concentration: 1:2,000 dilution
[18] = peptide modifications: H3K36me3, binder concentration: 1:10,000 dilution
[19] = peptide modifications: H3K37me2, binder concentration: 1:2,000 dilution
[20] = peptide modifications: H3K37me2, binder concentration: 1:10,000 dilution
[21] = peptide modifications: H3K36me2 H3K37me3, binder concentration: 1:2,000 dilution
[22] = peptide modifications: H3K36me2 H3K37me3, binder concentration: 1:10,000 dilution
[23] = peptide modifications: H3K36me1 H3K37me2, binder concentration: 1:2,000 dilution
[24] = peptide modifications: H3K36me1 H3K37me2, binder concentration: 1:10,000 dilution

For PATGGVKKPHRYR [H3 30-42 P A T G G V K Kme P H R Y R], the “peptide microarray binding signal” value ([1]; peptide modifications: H3K37me1, binder concentration: 50 nM) was 0.0106 ± 0.00056, the “peptide microarray binding signal” value ([1]; peptide modifications: H3K37me1, binder concentration: 500 nM) was 0.0245 ± 0.0059 and the “peptide microarray binding signal” value ([2]; peptide modifications: H3K37me1, binder concentration: 10 nM) was 0.0491 ± 0.0011. For the same binder, the “peptide microarray binding signal” value ([2]; peptide modifications: H3K37me1, binder concentration: 100 nM) was 0.0698 ± 0.0049, the “peptide microarray binding signal” value [3, 5] was 0.0068 ± 0.00068 and the “peptide microarray binding signal” value [3, 6] was 0.00765 ± 0.00036. The “peptide microarray binding signal” value [4, 5] was 0.00234 ± 4.8e-05 and the “peptide microarray binding signal” value [4, 6] was 0.00225 ± 5.4e-05.

For PATGGVKKPHRYR [H3 30-42 P A T G G V Kme2 K P H R Y R], the “peptide microarray binding signal” value ([1]; peptide modifications: H3K36me2, binder concentration: 50 nM) was 0.00417 ± 0.0002, the “peptide microarray binding signal” value ([1]; peptide modifications: H3K36me2, binder concentration: 500 nM) was 0.00919 ± 0.00057 and the “peptide microarray binding signal” value ([2]; peptide modifications: H3K36me2, binder concentration: 10 nM) was 0.0135 ± 0.0016. The “peptide microarray binding signal” value ([2]; peptide modifications: H3K36me2, binder concentration: 100 nM) was 0.0203 ± 0.0023, the “peptide microarray binding signal” value [3, 7] was 0.0031 ± 0.00053 and the “peptide microarray binding signal” value [3, 8] was 0.00377 ± 0.00013. For the same binder, the “peptide microarray binding signal” value [4, 7] was 0.00305 ± 0.00012 and the “peptide microarray binding signal” value [4, 8] was 0.00271 ± 7.1e-05.

PATGGVKKPHRYR [H3 30-42 P A Tph G G V Kme K P H R Y R] was tested, and the “peptide microarray binding signal” value ([1]; peptide modifications: H3T32ph H3K36me1, binder concentration: 50 nM) was 0.00552 ± 0.00021, the “peptide microarray binding signal” value ([1]; peptide modifications: H3T32ph H3K36me1, binder concentration: 500 nM) was 0.00914 ± 0.00072 and the “peptide microarray binding signal” value ([2]; peptide modifications: H3T32ph H3K36me1, binder concentration: 10 nM) was 0.00871 ± 0.00013. The “peptide microarray binding signal” value ([2]; peptide modifications: H3T32ph H3K36me1, binder concentration: 100 nM) was 0.0167 ± 0.0011, the “peptide microarray binding signal” value [3, 9] was 0.00193 ± 0.00024 and the “peptide microarray binding signal” value [3, 10] was 0.00257 ± 0.00014. For the same binder, the “peptide microarray binding signal” value [4, 9] was 0.00118 ± 0.00016 and the “peptide microarray binding signal” value [4, 10] was 0.00144 ± 0.00011.

With PATGGVKKPHRYR [H3 30-42 P A T G G V K Kme3 P H R Y R] the “peptide microarray binding signal” value ([1]; peptide modifications: H3K37me3, binder concentration: 50 nM) was 0.00621 ± 0.00029, the “peptide microarray binding signal” value ([1]; peptide modifications: H3K37me3, binder concentration: 500 nM) was 0.00781 ± 0.00023 and the “peptide microarray binding signal” value ([2]; peptide modifications: H3K37me3, binder concentration: 10 nM) was 0.00949 ± 0.00038. The “peptide microarray binding signal” value ([2]; peptide modifications: H3K37me3, binder concentration: 100 nM) was 0.0356 ± 0.036, the “peptide microarray binding signal” value [3, 11] was 0.00183 ± 9e-05 and the “peptide microarray binding signal” value [3, 12] was 0.00234 ± 4.2e-05. For the same binder, the “peptide microarray binding signal” value [4, 11] was 0.00216 ± 0.00026 and the “peptide microarray binding signal” value [4, 12] was 0.00185 ± 5.2e-05.

With PATGGVKKPHRYR [H3 30-42 P A T G G V Kme2 Kme P H R Y R] the “peptide microarray binding signal” value ([1]; peptide modifications: H3K36me2 H3K37me1, binder concentration: 50 nM) was 0.00476 ± 8.1e-05, the “peptide microarray binding signal” value ([1]; peptide modifications: H3K36me2 H3K37me1, binder concentration: 500 nM) was 0.0141 ± 0.0045 and the “peptide microarray binding signal” value ([2]; peptide modifications: H3K36me2 H3K37me1, binder concentration: 10 nM) was 0.00913 ± 0.0015. The “peptide microarray binding signal” value ([2]; peptide modifications: H3K36me2 H3K37me1, binder concentration: 100 nM) was 0.00376 ± 0.0011, the “peptide microarray binding signal” value [3, 13] was 0.000774 ± 0.00022 and the “peptide microarray binding signal” value [3, 14] was 0.00622 ± 0.002. For the same binder, the “peptide microarray binding signal” value [4, 13] was 0.00214 ± 0.00062 and the “peptide microarray binding signal” value [4, 14] was 0.00208 ± 0.00019.

For PATGGVKKPHRYR [H3 30-42 P A T G G V Kme Kme3 P H R Y R], the “peptide microarray binding signal” value ([1]; peptide modifications: H3K36me1 H3K37me3, binder concentration: 50 nM) was 0.00135 ± 1.7e-05, the “peptide microarray binding signal” value ([1]; peptide modifications: H3K36me1 H3K37me3, binder concentration: 500 nM) was 0.00229 ± 8.8e-05 and the “peptide microarray binding signal” value ([2]; peptide modifications: H3K36me1 H3K37me3, binder concentration: 10 nM) was 0.00203 ± 8.9e-05. The “peptide microarray binding signal” value ([2]; peptide modifications: H3K36me1 H3K37me3, binder concentration: 100 nM) was 0.00191 ± 0.00013, the “peptide microarray binding signal” value [3, 15] was 0.000359 ± 2.1e-05 and the “peptide microarray binding signal” value [3, 16] was 0.000514 ± 1.1e-05. The “peptide microarray binding signal” value [4, 15] was 0.0008 ± 8.7e-05 and the “peptide microarray binding signal” value [4, 16] was 0.000807 ± 1.5e-05.

For PATGGVKKPHRYR [H3 30-42 P A T G G V Kme3 K P H R Y R], the “peptide microarray binding signal” value ([1]; peptide modifications: H3K36me3, binder concentration: 50 nM) was 0.00574 ± 0.00018, the “peptide microarray binding signal” value ([1]; peptide modifications: H3K36me3, binder concentration: 500 nM) was 0.007429 ± 7.1e-05 and the “peptide microarray binding signal” value ([2]; peptide modifications: H3K36me3, binder concentration: 10 nM) was 0.0195 ± 0.00025. The “peptide microarray binding signal” value ([2]; peptide modifications: H3K36me3, binder concentration: 100 nM) was 0.02445 ± 0.00017, the “peptide microarray binding signal” value [3, 17] was 0.00383 ± 0.00027 and the “peptide microarray binding signal” value [3, 18] was 0.00468 ± 0.00012. The “peptide microarray binding signal” value [4, 17] was 0.0031 ± 0.00028 and the “peptide microarray binding signal” value [4, 18] was 0.00219.

In the case of PATGGVKKPHRYR [H3 30-42 P A T G G V K Kme2 P H R Y R], the “peptide microarray binding signal” value ([1]; peptide modifications: H3K37me2, binder concentration: 50 nM) is reported as 0.0036 ± 0.00019, the “peptide microarray binding signal” value ([1]; peptide modifications: H3K37me2, binder concentration: 500 nM) is reported as 0.00771 ± 0.00019 and the “peptide microarray binding signal” value ([2]; peptide modifications: H3K37me2, binder concentration: 10 nM) is reported as 0.0121 ± 0.00097. For the same binder, the “peptide microarray binding signal” value ([2]; peptide modifications: H3K37me2, binder concentration: 100 nM) was 0.0202 ± 0.002, the “peptide microarray binding signal” value [3, 19] was 0.00302 ± 0.00039 and the “peptide microarray binding signal” value [3, 20] was 0.00297 ± 0.00012. For the same binder, the “peptide microarray binding signal” value [4, 19] was 0.00163 ± 0.00014 and the “peptide microarray binding signal” value [4, 20] was 0.001441 ± 1.4e-05.

For PATGGVKKPHRYR [H3 30-42 P A T G G V Kme2 Kme3 P H R Y R], the “peptide microarray binding signal” value ([1]; peptide modifications: H3K36me2 H3K37me3, binder concentration: 50 nM) was 0.00266 ± 7.1e-05, the “peptide microarray binding signal” value ([1]; peptide modifications: H3K36me2 H3K37me3, binder concentration: 500 nM) was 0.00343 ± 0.00019 and the “peptide microarray binding signal” value ([2]; peptide modifications: H3K36me2 H3K37me3, binder concentration: 10 nM) was 0.00298 ± 6.6e-05. The “peptide microarray binding signal” value ([2]; peptide modifications: H3K36me2 H3K37me3, binder concentration: 100 nM) was 0.00454 ± 0.00042, the “peptide microarray binding signal” value [3, 21] was 0.0016 ± 0.00015 and the “peptide microarray binding signal” value [3, 22] was 0.00126 ± 3.7e-05. For the same binder, the “peptide microarray binding signal” value [4, 21] was 0.00429 ± 0.0012 and the “peptide microarray binding signal” value [4, 22] was 0.00133 ± 4e-05.

For PATGGVKKPHRYR [H3 30-42 P A T G G V Kme Kme2 P H R Y R], the “peptide microarray binding signal” value ([1]; peptide modifications: H3K36me1 H3K37me2, binder concentration: 50 nM) was 0.00241 ± 8.1e-05, the “peptide microarray binding signal” value ([1]; peptide modifications: H3K36me1 H3K37me2, binder concentration: 500 nM) was 0.00529 ± 0.00037 and the “peptide microarray binding signal” value ([2]; peptide modifications: H3K36me1 H3K37me2, binder concentration: 10 nM) was 0.00442 ± 0.00037. The “peptide microarray binding signal” value ([2]; peptide modifications: H3K36me1 H3K37me2, binder concentration: 100 nM) was 0.00709 ± 0.0016, the “peptide microarray binding signal” value [3, 23] was 0.000245 ± 5.2e-06 and the “peptide microarray binding signal” value [3, 24] was 0.000571 ± 1.1e-05. For the same binder, the “peptide microarray binding signal” value [4, 23] was 0.00337 ± 0.0001 and the “peptide microarray binding signal” value [4, 24] was 0.000865 ± 2.4e-05.
